The source of these data is PubChem BioAssay (NCI).

About 83,000 compounds went through this panel and 20% of them were active in at least one assay; those are over-represented in the sample as a whole.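 Results are percent growth after 48 hours of single-concentration exposure. 100 means growth as in untreated cells, lower positive values show inhibition; negative values down to -100 show cell death.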 Values without a mark were called inactive. Calls of active or inactive are those of the source. How the source made its calls: active means growth percent below 10; inactive means the rest.

Experiment in all cases: NCI-60 one-dose screen, 48 h (100 = growth as untreated, 0 = no growth, -100 = all killed)
Common to all, as to details: 10 µM

Test [1] relates to NCI-H23 lung.
Test [2] has as its system NCI-H226 lung.
For test [3], the system named is NCI-H322M lung.
Test [4] concerns HOP-62 NSCLC.
Test [5] has as its system NCI-H460 lung.
Test [6] has as its system HOP-92 NSCLC.
The test system of test [7] is NCI-H522 lung.
Test [8] concerns A549/ATCC NSCLC.
For test [9], the system named is 786-0 renal.
Test [10] deals with COLO 205 colon.
Test [11] concerns DU-145 prostate.
Test [12] relates to K-562 leukemia.
The subject of test [13] is MALME-3M melanoma.
In test [14] the test system is MDA-MB-231 breast.
The test system of test [15] is RXF 393 renal.
The subject of test [16] is SF-268 CNS.
Test [17] concerns SF-295 CNS.
For test [18], the system named is SF-539 CNS.
Test [19] deals with UACC-257 melanoma.
The test system of test [20] is M14 melanoma.

`Cc1ccc2oc(=O)cc(/C(=C3/C=CC=N3)c3ccc[nH]3)c2c1`: the growth in test [1] is 9.51% (active); in [2] it was -7.14% (active); in test [3] it was 25.4%; in [4], -11.3% (active); in [5] it was -2.31% (active); in test [6], 7.28% (active). Moreover, the growth was -33.2% (active) in test [7]; -21% (active) in test [8]; 3.15% (active) in [9]; -53.6% (active) in test [10]; 0.492% (active) in test [11]; -0.946% (active) in [12]. The growth was 25.6% in test [13]; -6.98% (active) in test [14]; -21.7% (active) in test [15]; 12.7% in [16]; -23.9% (active) in [17]; -33.6% (active) in [18]. Moreover, the growth in [19] was 6.21% (active); in test [20], -7.95% (active).
Regarding `COc1ccc(C2C=C(c3ccc(Cl)cc3)N=C3SC=CN32)c(Br)c1` (stereo not given), the growth is 71.6% in test [1]; 81.4% in test [2]; 112% in [3]; 87.3% in test [4]; 76.7% in test [5]; 76.2% in test [6]. Further, the growth in test [7] is 65.5%; in test [8] it was 56.8%; in [9] it was 89.6%; in test [10], 70.4%; in test [11], 97%; in test [12] it was 66.1%. Moreover, the growth is 106% in [13]; 47.7% in test [14]; 69.8% in test [15]; 71.2% in test [16]; 55.6% in [17]; 91.1% in test [18]. Also, the growth in [19] is 83.2%; in [20], 78.6%.
`O=NN(CCCl)C(=O)NCc1ccc(-c2ccc(CNC(=O)N(CCCl)N=O)cc2)cc1`: the growth is 103% in test [1]; 96.7% in test [2]; 86.2% in [3]; 91.5% in test [4]; 97.8% in test [5]; 96.5% in [6]. The growth in [7] was 81.7%; in test [8], 87.1%; in test [9] it was 94.8%; in [10], 104%; in [11] it was 112%; in test [12], 84.2%. Moreover, the growth in test [13] is 74.3%; in test [14] it was 124%; in test [15] it was 108%; in test [16], 69.7%; in test [17], 83.2%; in test [18] it was 65.7%. For the same compound, the results for the growth in test [19] and in test [20] were 96.6% and 95.4%, respectively.
Turning to `CCOC(=O)CNC(=O)Nc1ccc(Oc2ccc(NC(=O)NCC(=O)OCC)cc2)cc1`, the growth was 104% in test [1]; 98.8% in test [2]; 96.3% in test [3]; 96.1% in test [4]; 101% in [5]; 92.2% in [6]. Besides, the growth in test [7] is 96.2%; in [8], 90.6%; in test [9], 105%; in [10] it was 105%; in test [11], 112%; in test [12] it was 105%. Besides, the growth is 102% in test [13]; 108% in [14]; 91.6% in [15]; 104% in test [16]; 93% in test [17]; 86.7% in test [18]. Besides, the growth in test [19] is 96.2%; in [20], 101%.
Consider `CC(C)c1[nH]nc2c(NCc3ccc(-c4ccccn4)cc3)nc(SCCN(C)C)nc12`, for which the growth in test [1] was -23.8% (active); in test [2], 2.16% (active); in [3], 17%; in [4], -11.2% (active); in test [5] it was 8% (active); in [6], -15.9% (active). The growth was -48.3% (active) in test [7]; 8.6% (active) in test [8]; 11.3% in [9]; -42% (active) in test [10]; 11.4% in test [11]; 5.19% (active) in test [12]. In addition, the growth is -52.2% (active) in test [13]; 1.25% (active) in [14]; -69.1% (active) in [15]; 6.37% (active) in test [16]; 2.15% (active) in test [17]; -43.5% (active) in [18]. Moreover, the growth was -4.44% (active) in test [19] and -32.9% (active) in [20].
Take `COc1cccc(C(=O)N(c2ccc(F)c(F)c2)C(C(=O)NC(C)(C)C)c2cc3c(C)cc(C)cc3nc2Cl)c1` (stereo not given): the growth in [1] was 66%; in test [2] it was 65.7%; in test [3], 84.7%; in test [4], 86.6%; in test [5] it was 64.1%; in test [6] it was 47%. Besides, the growth in test [7] was 61.6%; in test [8] it was 52.8%; in test [9], 76.6%; in test [10], 70.2%; in test [11], 75.5%; in [12] it was 55.8%. Also, the growth in test [13] is 95%; in test [14], 47.4%; in test [15] it was 72.3%; in test [16], 64.7%; in test [17], 54%; in test [18] it was 79.4%. Moreover, the growth in test [19] is 79.6%; in test [20], 64.9%.
For `COc1ccc(C(=O)/C=C/c2cc(-c3ccc(OC)c(OC)c3)n[nH]2)cc1OC`, the growth in [1] was 8.17% (active); in [2] it was 58%; in test [3] it was -13.5% (active); in test [4], -33.5% (active); in [5], -42.2% (active); in [6], -59.3% (active). For the same compound, the growth in test [7] was -89.4% (active); in test [8], -12.8% (active); in test [9], -64.2% (active); in [10], -60.7% (active); in [11], -25.8% (active); in test [12], 5.44% (active). Besides, the growth in test [13] was -47.5% (active); in test [14] it was -18.7% (active); in test [15], -79.3% (active); in test [16] it was -28% (active); in test [17] it was 18%; in test [18], -99.3% (active). For the same compound, the values for the growth in [19] and in test [20] were 11.7% and 18.1%, respectively.
`COc1cccc(C(=O)NNc2nc(N3CCN(C4CCCCC4)CC3)nc(N3CCN(C(c4ccccc4)c4ccccc4)CC3)n2)c1`: the growth in [1] was 41.5%; in [2], 73.7%; in [3], 74.5%; in test [4], 45.2%; in test [5], 46.1%; in test [6] it was 45.5%. Further, the growth in [7] was 60.5%; in [8], 35.8%; in [9], 53%; in test [10] it was 14.2%; in test [11], 87.5%; in test [12], 11.5%. The growth in test [13] was 9.41% (active); in [14], 57.2%; in test [15], 64.7%; in test [16], 51.1%; in [17], 77.3%; in test [18] it was 61.7%. The growth was 23.1% in test [19] and 42.5% in test [20].
